About 50,000 (12%) of roughly 420,000 compounds were called active. A call without a number means that no potency is given here. Not shown: some 26% with an inconclusive outcome. The call rests on the fitted dose curve; in most records, active means well fitted inhibition curve with a large enough effect; inconclusive means small, poorly fitted or top-dose-only effect; inactive means flat fitted curve, though single readings scatter. This excerpt belongs to a sample that is enriched for actives.
Potency means the concentration at half of the fitted maximal effect.

The test is described as follows: qHTS for Inhibitors of human tyrosyl-DNA phosphodiesterase 1 (TDP1): qHTS in cells in presence of CPT. Further: nearly all actives have a fitted effect of over 55% in size. The following applies: chicken DT40 Tdp1-/-;hTDP1 cells + 20 nM CPT, ATP luminescence, 48 h; series mostly up to 46.2 µM. Put shortly:
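Cell growth measured by CellTiter-Glo luminescence after a minimum 48 h, 37 C compound exposure with 20 nM CPT in Tdp1-knockout DT40 cells stably expressing hTDP1, seeded 400/well; qHTS titration format.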
On the technique in general: Quantitative high-throughput screening tests each substance at several concentrations.
With `CCOC(=O)C1CCCN(C(=O)c2cncc(Br)c2)C1` (stereo unspecified), the Potency entry was “inactive”. With `Nc1nc(SCc2cccc(Br)c2)n[nH]1` the entry was “inactive”.

As to `Cn1c(=O)sc2cc(NS(=O)(=O)c3ccc(C(C)(C)C)cc3)ccc21`, the Potency entry was “inactive”.

Consider `O=C(NCc1cccnc1)Nc1ccccc1F`, for which the Potency entry was “inactive”. In the case of `C=CCN1CCN(c2ccncc2S(=O)(=O)N2CCN(C)CC2)CC1`, the Potency result is “inactive”. The value for `COc1ccc(CC(=O)Nc2nnc3n2CCS3)cc1OC` was “inactive”. With `Cc1cnc(C(=O)Oc2cccc(Cl)c2Cl)cn1` the entry was “inactive”; with `COc1ccc(C(=O)NN(C)c2nc(-c3ccccc3)cc(C)c2S(C)(=O)=O)cc1`, 16.4 µM (active). Turning to `COc1ccccc1CN1CCC(CNC(=O)c2cnn(-c3cccc(Cl)c3)c2C2CCN(C(=O)OC(C)(C)C)CC2)CC1`, the Potency is 7.31 µM (active). With `COc1cccc(C(=O)Oc2cc(C)[nH]c(=O)c2[N+](=O)[O-])c1` the entry was “inactive”; with `COC(CNC(=O)c1ccc2c(c1)ncn2-c1cc(C)cc(C)c1)OC`, “inactive”; with `CC(C)C[C@@H]1COc2cc(N3CCC[C@@H]3CO)ccc2S(=O)(=O)N1`, “inactive”. The value for `O=C(Nc1c(C(=O)N2CCN(c3ccc(F)cc3)CC2)oc2ccccc12)c1ccco1` was 16.4 µM (active); that for `Cc1ccc2nc(CNC(=O)c3ccccc3)[nH]c2c1` was “inactive”. Regarding `COc1ccccc1-c1cc2nc(C)c(CCC(=O)O)c(C)n2n1`, the Potency result was “inactive”. In the case of `O=C(COc1ccc(Br)cc1F)NCC1(N2CCCCC2)CCCCC1`, the Potency entry was “inactive”. The value for `CCOc1ccc(/C=N/Nc2nncc(-c3ccccc3)n2)cc1OC` was 16.4 µM (active). Consider `O=C1/C(=C\c2ccccc2Cl)SC(=S)N1CCC(=O)N1CCCc2ccccc21`, for which the Potency was 6.51 µM (active). With `COc1ccc2oc(-c3cccc(NC(=O)CSc4ccc(Cl)cc4)c3)nc2c1` the figure was 20.6 µM (active); with `COc1ccccc1C(=O)NC(=O)COC(=O)C1CC1`, “inactive”; with `CCN(CC)CCn1c2c(c(SCC(=O)Nc3ccc(C(C)C)cc3)nc1=O)CCC2`, “inactive”.

Turning to `CCOC(=O)C(C(=O)OCC)C(C#N)c1ccccc1` (stereo unspecified), the Potency entry was “inactive”. As to `CCc1ccc(-c2nn(-c3ccccc3)cc2CSC(=N)N)cc1`, the Potency was 16.4 µM (active). With `Cn1c2ccccc2c2cc(/C=C(\NC(=O)c3ccccc3)C(=O)NCC(=O)O)ccc21` the entry was “inactive”; with `CNC(=S)NNC(=O)c1ccc(N(C)C)cc1`, “inactive”; with `Cc1cc(C)cc(NC(=O)Cc2csc(C)n2)c1`, “inactive”. The value for `COc1ccc(C(=O)NC(=S)NNC(=O)c2c(-c3ccccc3)noc2C)cc1` was “inactive”; that for `CCOC(=O)C1=C(C)c2ccccc2OC1C(=O)OCC` (stereo unspecified) was “inactive”; that for `CN(C)CCCN(C(=O)COc1ccccc1)c1nc2c(Cl)cccc2s1` was “inactive”. The value for `C(=Nc1ccc(/C=C/c2ccnc3ccccc23)cc1)Nc1ccc(/C=C/c2ccnc3ccccc23)cc1` was 10 µM (active); that for `O=C(CNC(=O)c1ccc2ccccc2c1)Nc1ncccc1O` was “inactive”.

The record behind these values is PubChem BioAssay AID686979 (National Center for Advancing Translational Sciences (NCATS), 2013).
